# Hits are enriched below; roughly 1.8% of the tested compounds scored in any of these assays.
# 697 NFkB inh – inhibitors of PMA/ionomycin-induced NF-kB reporter, 697 cells, primary screen, B-cell NF-kB inhibitor project, cell-based, luminescence, uHTS; 697 B-cell NF-kB luciferase reporter, 16 h; inhibition, % at 4 µM; hit rate 0.33% among 330,000; AID 435022, 2010; in the data active means inhibition above about 35%
# Gli-Sufu block – Gli-Sufu pathway antagonists, primary screen, luciferase luminescence, Sufu-KO-LIGHT cells, uHTS; Sufu-KO-LIGHT fibroblasts, Gli luciferase reporter luminescence; inhibition, % at 5 µM; hit rate 0.74% among 340,000;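 active means inhibition above about 55%, limit read from the data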
# Jurkat NFkB inh – inhibitors of induced NF-kB luciferase reporter, primary screen, TCR NF-kB activation inhibitor project, cell-based, luminescence, uHTS | AID 435003, 2010 | inhibition, % at 4 µM | Jurkat, PMA/ionomycin-induced NF-kB luciferase reporter | hit rate 0.53% among 330,000; in the data active means inhibition above about 50%
# Beta cell apopt – inhibitors of cytokine-induced beta cell apoptosis, primary screen, luminescence | protection from apoptosis, % (no concentration beside the values) | AID 435005, 2010 | INS-1E cytokine-induced death, ATP luminescence, 48 h; percent of positive-control rescue, neutral wells zero | hit rate 0.8% among 300,000;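 active means Every replicate reaches about 75%, or at least half do and their mean reaches it too, limit read from the data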;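 further: higher means more ATP so stronger rescue from cytokine killing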
# Gli-Sufu confirm – Gli-SUFU pathway antagonists, confirmation, single concentration, luciferase luminescence, Sufu-KO-LIGHT cells. shares compounds with Gli-Sufu block. Gli luciferase reporter. inhibition, % at 5 µM. hit rate 40% among 2,500. AID 602428, 2012;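 active means mean inhibition at 5 µM reaching about 45%, limit read from the data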
# SufuKO cytotox – cytotoxicity in Sufu-KO-LIGHT cells, confirmation, cytotoxicity control for Gli-SUFU antagonist project, cell-based, ATP luminescence, single concentration. shares compounds with Gli-Sufu block. cytotoxicity, % at 5 µM. hit rate 32% among 2,500;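 active means mean cytotoxicity at 5 µM above about 25%, limit read from the data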;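 further: cells exposed to compound overnight for roughly 16 to 18 hours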
# Wnt3a cs – Wnt3a reporter signal inhibition, confirmation, counter-screen for Gli-SUFU antagonist project, Wnt-LIGHT cells, luminescence, single concentration; shares compounds with Gli-Sufu block; Wnt3a-driven luciferase reporter; inhibition, % at 6.25 µM; hit rate 20% among 2,500;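 active means mean inhibition above about 25%, limit read from the data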
# Numbers stand for hits; 0 = inactive; - = not tested or not shown.
SMILES,697 NFkB inh,Gli-Sufu block,Jurkat NFkB inh,Beta cell apopt,Gli-Sufu confirm,SufuKO cytotox,Wnt3a cs
CCOc1cc2nc(-c3ccc(OC)c(OC)c3)nc(N3CC(C)OC(C)C3)c2cc1OC (stereo not drawn),0,-,0,0,-,-,-
COc1cc(/C=C2/NC(=O)N(Cc3ccccc3F)C2=O)ccc1O,0,71,0,0,54,0,37
CCCn1c(N)c(C(=O)CSc2nnc(N)s2)c(=O)[nH]c1=O,0,0,0,0,-,-,-
Cc1ccc(-n2nnnc2SCC(=O)Nc2cccnc2Cl)cc1,0,0,0,0,0,0,0
O=C(N/N=C/c1cc(Cl)ccc1O)c1ccc(Br)cc1,-,75.9,-,112.4,59.2,28.9,58.1
CC(=O)NC1C(OCCOc2ccc(Cl)cc2C)OC(CO)C(O)C1O (stereo not drawn),-,0,-,0,-,-,-
COc1ccc(NC(=O)c2oc3ccccc3c2NC(=O)c2ccco2)c(OC)c1,0,0,0,0,0,42.6,0
COc1cc(-c2nc(Cc3c(F)cccc3Cl)no2)cc(OC)c1OC,0,0,0,0,-,-,-
COc1ccc(NC(=O)/C=C/c2ccccc2[N+](=O)[O-])c(OC)c1,0,0,0,0,-,-,-
COC(=O)c1ccc(CN2CCCC(C(=O)Nc3cccc(-n4cccn4)c3)C2)cc1 (stereo not drawn),0,0,0,0,0,0,0
O=C(COC(=O)c1ccco1)c1ccc(F)cc1,0,0,0,0,-,-,-
COC(=O)C1=C(C)N(c2cc(C)cc(C)c2)/C(=C/c2ccc(O)cc2)C1=O,0,0,0,0,-,-,-
CN(CC(=O)Nc1ccc(Cl)cc1)CC(=O)Nc1cccc(Br)c1,0,55.1,0,0,0,0,0
COCCCNC(=S)N1CCN(S(=O)(=O)c2ccc(OC)cc2)CC1,0,69,0,0,0,0,0
Cc1ccc(/C=N/NC(=O)c2nnn(-c3nonc3N)c2CNc2ccccc2)cc1,0,0,0,0,-,-,-
Cc1ccc(N2C(=O)CCC2(C#N)c2ccccc2)cc1 (stereo not drawn),0,0,0,0,-,-,-
CC1CN(CCOc2cccc(Oc3ccccc3)c2)CC(C)O1 (stereo not drawn),0,0,0,-,0,0,0
Cc1ccc2nc(SCC(=O)NCc3ccccc3)nc(=O)n2c1,0,96.9,0,0,0,33.2,0
COc1ccc(-c2cnc3c(c2)CCC3(C#N)C#N)cc1,-,0,-,0,61.1,47.1,0
CC(=O)Nc1ccc(NC(=O)Nc2ccccc2C)cc1,0,76,0,0,0,0,0
O=C1c2ccccc2NC(c2cccc(F)c2)N1Cc1ccco1 (stereo not drawn),0,64.6,0,0,0,0,0
O=C(COc1ccccc1)N1CCN(c2nnc(-c3ccccc3)c3ccccc23)CC1,0,96.3,0,0,0,0,0
O=C(CSc1nnc(-c2ccc(Cl)cc2)o1)NNC(=O)c1ccncc1,0,0,0,0,-,-,-
Cc1ccc(-c2nc(-c3ccccc3)no2)c(Cl)c1,0,67.4,0,-,68.9,79.5,102.5
COc1ccc(N(CC(=O)Nc2nccs2)S(=O)(=O)c2c(C)nn(C)c2C)cc1,0,57.6,0,0,0,0,0
SMILES,697 NFkB inh,Gli-Sufu block,Jurkat NFkB inh,Beta cell apopt,Gli-Sufu confirm,SufuKO cytotox,Wnt3a cs
NS(=O)(=O)c1ccc(NC(=O)CSC2=NC(=O)C(c3ccccc3)C(=O)N2)cc1 (stereo not drawn),0,88,0,0,0,0,0
CN(CCOc1ccc(Cl)cc1)C(=O)c1cccc(S(=O)(=O)N2CCN(c3ccc(F)cc3)CC2)c1,-,70,-,-,64,26,0
CN1CCN(S(=O)(=O)c2ccc(N(C)Cc3cccs3)nc2)CC1,0,0,0,0,-,-,-
COCCN(C(=O)COC(=O)CCCOc1ccc(OC)cc1)c1c(N)n(Cc2ccccc2)c(=O)[nH]c1=O,0,0,0,0,-,-,-
CS(=O)(=O)N1CCC(C(=O)Nc2cc(C(F)(F)F)ccc2Cl)CC1,0,0,0,0,-,-,-
COc1ccccc1N/C=C/c1onc(C)c1[N+](=O)[O-],0,0,0,0,-,-,-
CCSc1nc(N)c(C#N)c(-c2ccco2)c1C#N,0,89.4,0,0,0,0,0
Cc1ccc2sc(NC(=O)CN3C(=O)CCC3=O)nc2c1C,0,57.1,0,0,0,0,0
Cc1cc(NC(=O)CSc2nc3cc(Cl)ccc3o2)no1,0,0,0,0,-,-,-
N#Cc1ccsc1NC(=O)CCN1CCN(C(c2ccccc2)c2ccccc2)CC1,0,0,0,0,0,0,0
CC(N=C1NS(=O)(=O)c2ccccc21)C(=O)OCC(=O)N(C)C1CCS(=O)(=O)C1 (stereo not drawn),0,85.9,0,0,0,0,0
CCN(CC)S(=O)(=O)c1ccc(-c2cn3cc(Cl)ccc3n2)cc1,0,0,0,0,-,-,-
CCN(Cc1ccccc1)C(=O)Cn1cnc2c1c(=O)n(C)c(=O)n2C,0,59,0,0,0,0,0
Cc1csc(N2CCCC2c2nc3cc(C(F)(F)F)ccc3n2CCOCCO)n1 (stereo not drawn),0,85,0,0,0,0,0
O=C(Nc1ccc(Cl)cc1)N1CCC(c2ccccc2)C1 (stereo not drawn),0,0,0,0,-,-,-
COc1ccc(CNC(=O)CN2CCC(NC(=O)c3ccc(OC)cc3)CC2)cc1,0,62.3,0,-,0,0,0
COc1ccc(CNC2CCN(Cc3ccccc3)CC2)cc1,0,58.2,0,0,0,0,0
CC12CCCCN1CCCc1c2[nH]c2ccccc12 (stereo not drawn),0,58,0,0,0,50,0
Cc1ccc(/C=C/C(=O)NC(C)c2ccccc2)cc1 (stereo not drawn),0,0,0,0,-,-,-
O=C(/C(=C\c1ccccc1)c1nc2ccccc2[nH]1)c1ccc(Cl)cc1,0,0,0,0,-,-,-
COCCCn1c(SCC(=O)Nc2ccccc2F)nnc1-c1ccoc1C,0,0,0,0,-,-,-
CC(Nn1cnnc1)c1cc(Cl)ccc1O (stereo not drawn),0,97.6,0,0,0,0,0
CCN(Cc1ccc(NC(C)=O)cc1)CC1CCCN(CCc2cccc(OC)c2)C1 (stereo not drawn),0,61,0,0,0,0,50
O=C(COC(=O)CN1C(=O)C2CC=CCC2C1=O)Nc1cc(C(F)(F)F)ccc1N1CCOCC1 (stereo not drawn),0,0,0,0,-,-,-
N#C/C(=C\c1ccc(N2CCOCC2)o1)c1ccccc1,0,0,0,0,-,-,-
O=C1CCN(S(=O)(=O)c2ccccc2)CCN1CCOCc1ccc(C(F)(F)F)cc1,0,0,0,0,-,-,-
Cn1cc(CNC(=O)c2cc(COc3ccc4c(c3)CCCC4)on2)cn1,0,0,0,0,-,-,-
Cc1nc2ccccc2c2oc(C(=O)N3CCN(C4CCCCC4)CC3)cc12,0,0,0,0,46,0,0
COc1ccccc1NC(=O)c1ccc2c(c1)N(CC#N)C(=O)C(C)(C)O2,0,0,0,0,0,0,0

# Screening results from PubChem.
